These results are taken from ChEMBL document CHEMBL4513216, “Probing the Open Global Health Chemical Diversity Library for Multistage-Active Starting Points for Next-Generation Antimalarials” (ACS Infect Dis, 2020).

Out of some 69,000 compounds screened, about 8,600 (12%) showed an effect of 50% or more. Many of the other results were omitted from the sample, so strong results are more common in it than they were.

This experiment deals with Plasmodium berghei. The experiment can be described thus: Screen against P. berghei liver stage (PbLuc), transformed with Luciferase, at 10uM. The format is functional, HepG2. To be noted: tested at 10 uM.
`Cc1cnc(N2CC3(CCN(S(=O)(=O)C4CC4)C3)C2)nc1`: the INHIBITION is 40.3%.

Consider `COc1cccc(OCC(=O)N2CCOc3ccncc32)c1`, for which the INHIBITION was -28.9%. The value for `CNC(=O)c1cn[nH]c1C1(C)CCCN(Cc2ccccn2)C1` (stereo unspecified) was 17.1%. The value for `COc1ccc(Cl)cc1CNCCCn1ccnc1` was -22.1%. As to `CC(=O)CSc1sc2c(O)cc(=O)[nH]c2c1C(N)=O`, the INHIBITION is listed as 26%. For the compound `CC(C)N1CCCCC1c1nc(N(C)C)ncc1I` (stereo unspecified), the INHIBITION is recorded as -9.51%. The value for `CC(C)NC(=O)[C@H]1C[C@@H]2[C@@H](C1)OCCN2Cc1ccco1` was 7.24%; that for `CC(C)OCCN1CCN(C(C)c2nc(C3CC3)no2)CC1` (stereo unspecified) was 33.6%. `O=c1[nH]nc2c(S(=O)(=O)N3CCCCCC3)cccn12`: the INHIBITION came out at -15.2%. On to `CCCN(Cc1nc(-c2ccoc2)oc1C)CC1CCCO1` (stereo unspecified), for which the INHIBITION is reported as -13.1%.

With `CS(=O)(=O)NC[C@H]1Cn2c(-c3ccccc3)cnc2CO1`, the INHIBITION was 25.3%. Under `CC(C)N1CCCC(CN(C)c2ccc(Cn3ccnc3)cn2)C1` (stereo unspecified) stands -23.4%. Take `O=C(CCCOCc1ccccc1)N1CCCC(c2ncc[nH]2)C1` (stereo unspecified): the INHIBITION came out at 6.11%. Regarding `Cc1cc(NC(=O)N(CCC#N)CCCN(C)C)ccc1F`, the INHIBITION came to 52.6%. On to `FC(F)(F)c1n[nH]c2c1CN(CCc1ccccn1)CC2`, for which the INHIBITION is on record as 50%. `NS(=O)(=O)c1cccc(CNc2nccc(C(F)(F)F)n2)c1`: the INHIBITION was found to be -14.6%. Under `c1cc(-c2nnc([C@H]3CCN(C4CCCCC4)C3)o2)ccn1` stands -5.77%.

Consider `O=S(=O)(c1ccccc1F)N1CCC(Oc2cccnn2)CC1`, for which the INHIBITION was 43.3%. As for `O=C1CC(c2ccc(F)cc2)Cc2[nH]c(=O)c(C(=O)O)cc21` (stereo unspecified), the INHIBITION was -67.9%.

For `CCn1c(C)cc(C(=O)N2CCC(NC(=O)c3ccc(C)o3)CC2)c1C`, the INHIBITION came out at 74%. Regarding `Cn1c(CN2CCOCC2)nnc1C1CCN(C(=O)C2CCCC2)CC1`, the INHIBITION worked out at 50.1%. With `CCCc1nc(CN2CCN(C(C)c3nc(C4CC4)no3)CC2)no1` (stereo unspecified), the INHIBITION was found to be -27.8%. For the compound `Cc1cccc(CN2CCC(n3cc(CCO)nn3)CC2)c1C`, the INHIBITION was determined as 53.3%. As for `O=C([C@@H]1CCO[C@@H]2CCN(CC3CC3)C[C@H]21)N1CCCCO1`, the INHIBITION is recorded as 61.5%. Under `O=C(COC[C@@]12CCC[C@@H]1CN(C1CCC1)C2)N1CCCC1` stands 27.6%; under `Cc1nc(CN2CCCC(NCCCc3ccccc3)C2)no1` (stereo unspecified), -7.31%; under `CN(C)c1nc2c(c(N(C)C)n1)CCN(C(=O)CN1C[C@H]3CC[C@@H]1C3)C2`, 11.7%.

Turning to `COC(=O)c1ccc(C2SCC(=O)Nc3ccsc32)cc1` (stereo unspecified), the INHIBITION amounted to 78.1%.

For `CC(C)n1ccnc1CN1CCCN(C(=O)CN(C)C2CC2)CC1`, the INHIBITION was found to be 40%. Under `CCN1CC[C@@]2(C(=O)N3CCCC3)CCN(S(C)(=O)=O)CC[C@@H]12` stands -45.5%. Turning to `CC(=O)Nc1ccc(Cl)c(C(=O)N(C)C(C)c2ccncn2)c1` (stereo unspecified), the INHIBITION worked out at 32.2%. Consider `FC(F)(F)CCc1ccnc(N2CCN(Cc3ccncc3)CC2)n1`, for which the INHIBITION is listed as -0.178%. As for `CCc1cc(-c2nccn2-c2ccccc2CN2CCOCC2)on1`, the INHIBITION is on record as -4.51%. Take `CN(C)C(=O)c1cc(-c2cnc(N)nc2)nc2cc(F)ccc12`: the INHIBITION is 60.2%. Take `CNC(=O)c1cccc(CCNC(=O)N2CCc3ccccc3C2)c1`: the INHIBITION turned out to be 3.73%. As to `CCOC(=O)N1CCN(C(=O)c2sc(-c3ccccc3F)nc2C)CC1`, the INHIBITION amounted to 39.9%. On to `Cc1nccn1C1CCCN(C(=O)c2cc(Cl)c3c(c2)OCO3)C1` (stereo unspecified), for which the INHIBITION is -15.5%. Under `CCOc1ccc(NC(C)=O)cc1S(=O)(=O)Nc1cc(C)on1` stands 54.2%.

As to `C[C@@H]1CN(CCC(=O)NCc2ccccc2Cl)CC[C@@]1(O)C1CCC1`, the INHIBITION was determined as 41.4%. In the case of `Cc1cc2n(n1)[C@@H](C(F)(F)F)C[C@@H](C1CCCN(C(=O)C(C)C)C1)N2` (stereo partly specified), the INHIBITION turned out to be 1.5%. Under `CN1CCN(c2ccccc2NC(=O)NCC[S+](C)[O-])CC1` (stereo unspecified) stands 39.3%; under `CCC1c2ccsc2CCN1C(=O)NCc1cccnc1OC` (stereo unspecified), 9.383%; under `c1cc(CNCc2ccc3c(c2)CCO3)cc(N2CCOCC2)n1`, -1.58%. Under `Cc1nc(C2CCCNC2)nc2c1CCCN2Cc1ccccn1` (stereo unspecified) stands 11.8%. Take `Cc1cc2nc(-c3ccccc3)cc(NCC3CCS(=O)(=O)C3)n2n1` (stereo unspecified): the INHIBITION was -24.6%. For the compound `CC(C)(C)c1nnc2n1C(C(=O)N1CCOCC1)CC2` (stereo unspecified), the INHIBITION is -3.93%.

Regarding `Cc1ccc(NC(=O)N2C[C@@H]3CC[C@H]2CN(Cc2cscn2)C3)cc1`, the INHIBITION was determined as -28.6%. As to `CCN(C)S(=O)(=O)N1CCC(C(O)c2ccc(Cl)cc2)CC1` (stereo unspecified), the INHIBITION worked out at 50.1%. With `CSc1ccc(CN(C(=O)c2cc(=O)[nH]c(=O)[nH]2)C2CC2)cc1`, the INHIBITION is on record as 59.1%.

As to `Cn1cc(CCNC(=O)NC2CCN(Cc3ccccn3)CC2)cn1`, the INHIBITION was 16.8%. For `O=C1CCC2(CCCN(Cc3ccccc3F)C2)N1CC1CC1` (stereo unspecified), the INHIBITION amounted to -19.6%.
